Sampled rows, rich in hits. Any-hit rate of the full collection: about 7.6%.
HEK293 cAMP cs – raises cAMP in parental HEK293 cells, TSHR agonist counter-screen; Potency, µM (doses to about 57.1 µM), most hits filed as activators; parental HEK293 CNG cAMP sensor, membrane potential fluorescence; 2.5% of 73,000 active; also: nearly all actives have a fitted effect of over 55% in size
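Parental HEK 293 cells stably expressing a modified CNG channel (no TSHR) report cAMP rise as membrane depolarization. Membrane potential dye with 100 uM RO 20-1724 was loaded for 60 min at room temperature, then compound added for 30 min; fluorescence read at 590 nm.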
TSHR ag – TSH receptor (human) agonism; P16473; HEK293-CNG-TSHR cells (CNG channel as cAMP sensor), membrane potential dye, cAMP; Potency, µM (series often up to 57.1 µM), usual class: activators; 0.48% of 73,000 active; AID 926; active = well fitted activation curve with a large enough effect in the main read-out, with a control signal flat, not every such curve was filed as active; inconclusive = small, poorly fitted or top-dose-only effect, or a change in a side signal; inactive = no such curve, though single readings can be large or run the other way; reference of the percent scale not stated here;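 also: the control signal comes from parental cells without the receptor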
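HEK 293 cells stably expressing TSHR and a cAMP-gated CNG channel; parental CNG-only cells as counterscreen. Cells preloaded 60 min with membrane potential dye plus 100 uM RO 20-1724, then compound 30 min; fluorescence read at 590 nm.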
Tau filament bind – binds recombinant human tau filaments. P10636. recombinant tau filaments, thioflavin S fluorescence, 15 h; filaments grown with octadecylsulfate alongside compound. Potency, µM (titrated, usually from 57.1 µM). 2% of 71,000 active. AID 596;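 also: actives lower thioflavin S fluorescence by blocking filaments or displacing dye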
Target sequence (P10636 whole entry, looked up): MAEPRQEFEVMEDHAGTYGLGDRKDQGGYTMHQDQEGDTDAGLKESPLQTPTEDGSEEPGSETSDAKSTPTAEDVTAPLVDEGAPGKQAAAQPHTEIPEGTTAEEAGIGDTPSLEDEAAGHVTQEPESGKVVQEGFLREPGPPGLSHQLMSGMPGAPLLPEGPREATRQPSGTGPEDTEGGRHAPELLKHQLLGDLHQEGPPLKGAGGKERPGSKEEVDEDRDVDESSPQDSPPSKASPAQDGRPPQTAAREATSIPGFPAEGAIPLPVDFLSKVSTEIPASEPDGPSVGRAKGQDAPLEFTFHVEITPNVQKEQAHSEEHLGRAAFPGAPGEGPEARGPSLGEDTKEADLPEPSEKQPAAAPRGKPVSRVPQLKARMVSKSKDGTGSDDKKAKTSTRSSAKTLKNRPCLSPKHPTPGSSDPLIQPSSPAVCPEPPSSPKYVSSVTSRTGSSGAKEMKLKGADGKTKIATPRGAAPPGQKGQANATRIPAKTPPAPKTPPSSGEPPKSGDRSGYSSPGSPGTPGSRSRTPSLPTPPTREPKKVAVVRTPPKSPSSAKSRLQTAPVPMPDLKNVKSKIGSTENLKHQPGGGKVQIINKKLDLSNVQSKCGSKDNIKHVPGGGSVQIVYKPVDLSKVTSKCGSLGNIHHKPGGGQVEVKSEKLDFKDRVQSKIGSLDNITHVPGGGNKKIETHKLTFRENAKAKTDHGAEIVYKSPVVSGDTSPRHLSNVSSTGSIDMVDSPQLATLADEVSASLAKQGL
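His-tagged recombinant human tau (exons 2, 3, 10; 1 uM final) fibrillized with 30 uM sodium octadecylsulfate, 15 h at 37 C, in pH 7.4 HEPES buffer with 10 uM thioflavine S and 5 mM DTT. Reduced ThS fluorescence (450/510 nm) marks activity.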
CRE Fsk mod – alters forskolin-stimulated CRE reporter signaling in CHO cells | CHO CRE-bla reporter (cAMP response element driving beta-lactamase), forskolin EC10, beta-lactamase ratio | Potency, µM (top dose mostly 38.2 µM), actives largely listed as activators | 2.5% of 71,000 active | AID 662; active = well fitted activation curve with a large enough effect in the signal ratio, with a control signal flat, not every such curve was filed as active; inconclusive = small, poorly fitted or top-dose-only effect, or effect the other way, or a change in a side signal; the % refers to the signal ratio
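Reporter-gene assay: CHO cells with beta-lactamase behind cAMP responsive elements, co-treated with compound and EC10 NKH 477 for 3 hours at 37 degrees Celsius. Activity came from the 460/530 nm CCF4 emission ratio.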
ERK AVP block – inhibitors of vasopressin-stimulated ERK signaling pathway | HEK293-V1b, vasopressin-stimulated pERK AlphaScreen | Potency, µM (doses to about 57.5 µM), hits mostly inhibitors | 0.99% of 72,000 active | AID 995; also: nearly all actives have a fitted effect of over 55% in size
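Phosphorylated ERK1/2 detected via AlphaScreen bead proximity in lysates of V1b-expressing HEK293 cells given 25 nM vasopressin for 5 min after 30 min compound exposure (37 °C). AC50 from Hill equation; basal DMSO 0%, vasopressin 100%.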
Of the large screens only hits and unclear results are named; the others gave an inactive call. Unless noted, calls follow the shape of the dose curve; as a rule, active = well fitted curve in the direction sought with a large enough effect; inconclusive = small, poorly fitted or top-dose-only effect, or another doubt; inactive = no such curve, though single readings can be large; an effect the other way counts as inactive or inconclusive.

NCCC[C@@H](CC(=O)N[C@@H]1CCNC[C@H]1C(=O)N[C@H](CC(=O)N[C@@H](CCC(=O)O)CC(=O)O)Cc1ccccc1)NC(=O)C[C@H](Cc1ccccc1)NC(=O)[C@@H]1CNCC[C@H]1N	none (no result: ERK AVP block)
CCn1nc(C(=O)OCC(=O)N2CCc3ccccc32)c2ccccc2c1=O	CRE Fsk mod inconclusive
Cc1ccc2c(c1)c1c3n2CCN=C3CCC1	Tau filament bind 12.6µM
O=C(O)[C@H]1CCCC[C@@H]1C(=O)Nc1nc2ccccc2[nH]1	none
O=C(CCc1nc2ccccc2[nH]1)Nc1ccc2c(c1)OCO2	Tau filament bind 12.6µM
CCCCC(c1nnnn1C1CCCC1)N1CCN(C2CCCCC2)CC1 (stereo not given)	HEK293 cAMP cs 2.51µM, TSHR ag inconclusive
Cc1nc(-n2nnc3ccccc32)c2c3c(sc2n1)CCCC3	HEK293 cAMP cs 20µM, TSHR ag inconclusive, CRE Fsk mod inconclusive
CC1=CC(=C2C(=O)c3ccccc3C2=O)C=C(C)N1Cc1ccco1	Tau filament bind 32µM
O=C(Nc1ccc(F)cc1F)c1cc(-c2ccco2)on1	Tau filament bind 20µM, CRE Fsk mod inconclusive
Cc1noc(C)c1CSc1nc2[nH]ncc2c(=O)n1-c1ccccc1	CRE Fsk mod 10µM, ERK AVP block 13µM (no result: TSHR ag)
O=C(CC(=O)c1cc(Cl)ccc1O)c1ccccc1	Tau filament bind 25µM, CRE Fsk mod inconclusive, ERK AVP block inconclusive
COC(=O)c1ccc(NC(=O)c2sc3nc(-c4ccccc4)cn3c2C)cc1	HEK293 cAMP cs 31.6µM, TSHR ag inconclusive
CCNc1ncc2nc(-c3ccc(F)cc3)c(=O)n(-c3ccccc3)c2n1	HEK293 cAMP cs inconclusive, TSHR ag inconclusive, CRE Fsk mod inconclusive, ERK AVP block inconclusive
FC(F)(F)c1ccccc1-c1ccc2ncnc(NCCN3CCOCC3)c2c1	HEK293 cAMP cs inconclusive, TSHR ag inconclusive, CRE Fsk mod inconclusive
COc1ccc(-c2nc(C#N)c(N3CCCCCC3)o2)cc1	CRE Fsk mod inconclusive, ERK AVP block inconclusive
CCSC1(SCC)N=C(N)C2(C#N)C(c3ccccc3)NC(C)=C(C)C12C#N (stereo not given)	TSHR ag 25µM
COc1cc(NC(=O)c2ccccc2)cc(OC)c1	Tau filament bind 10µM, CRE Fsk mod inconclusive
CCC(C)(C(=O)NC1CCCCC1)N(Cc1ccco1)C(=O)c1cnccn1 (stereo not given)	HEK293 cAMP cs 3.2µM, TSHR ag inconclusive
COc1ccc(-n2c(C)cc(C(=O)CSc3nn4c(=O)c(C(C)(C)C)nnc4s3)c2C)cc1	Tau filament bind 20µM
Cc1ccc(-c2cc(-c3ccccc3)c(C#N)c(N)n2)o1	Tau filament bind 3.2µM
Cc1ccc(C(=O)c2cc3c(cc2N)OCCO3)cc1	Tau filament bind 12.6µM
CC(=O)Oc1ccc2occ(C(=O)c3cccs3)c2c1	HEK293 cAMP cs 25µM, TSHR ag inconclusive
N=c1c(C(=O)NC2CCCC2)cc2c(=O)n3ccccc3nc2n1CCN1CCOCC1	CRE Fsk mod inconclusive
Cn1cccc1C(=O)N1CCC2(CC1)CCN(c1ccc(-c3ccccc3)cc1)CC2	Tau filament bind 15.8µM (no result: TSHR ag)
COc1ccc2[nH]c3ccccc3c2c1	none
Clc1ccc(Cl)c(SCCCN2CCNCC2)c1	none
CCOC(=O)c1c(C)n(C)c2ccc(OCC(O)CN(CC)CC)cc12 (stereo not given)	none
Nc1c(C(=O)NCCN2CCOCC2)c2nc3ccccc3nc2n1-c1ccccc1	CRE Fsk mod inconclusive
CC(C)CCSc1nc2c(c(=O)[nH]c(=O)n2C)n1CCCc1ccccc1	CRE Fsk mod 3.2µM (no result: ERK AVP block)
Nc1ccccc1-c1nnc(SCc2ccccc2F)[nH]c1=O	Tau filament bind 15.8µM
Cc1cccc(CNc2ncnc3ccc(-c4ccccc4CN(C)C)cc23)c1	none
O=C(Nc1ccccc1)c1cccc(-c2nnc(-c3ccccc3)o2)c1	HEK293 cAMP cs 32µM, TSHR ag inconclusive
CC1CCN(CCCNC(=O)c2coc3nc4ccccc4nc23)CC1	CRE Fsk mod inconclusive
CO[C@@H]1/C=C\O[C@]2(C)Oc3c(C)c(O)c4c(O)c(c(CN5CCN(C)CC5)c(O)c4c3C2=O)NC(=O)/C(C)=C\C=C[C@@H](C)[C@@H](O)[C@H](C)[C@@H](O)[C@H](C)[C@H](OC(C)=O)[C@@H]1C	none
O=C(C1CCC(CNS(=O)(=O)c2cccc3cccnc23)CC1)N1CCCC1 (stereo not given)	HEK293 cAMP cs 25µM, TSHR ag inconclusive
Cc1ccc(CNC(=O)[C@H](C)[C@H]2C[C@]2(C)[C@H](NC(=O)OCc2ccccc2)c2ccccc2)c(F)c1F	HEK293 cAMP cs inconclusive, TSHR ag inconclusive, CRE Fsk mod inconclusive
COc1ccc(C(=O)CSc2nn3c(=O)c(C(C)(C)C)nnc3s2)cc1	none
Brc1ccc2c(c1)c1nc3ccccc3nc1n2CCN1CCOCC1	Tau filament bind 16µM, CRE Fsk mod 13µM, ERK AVP block 32µM
COc1ccc(B(O)O)cc1	none (no result: Tau filament bind, CRE Fsk mod)
Cc1cc(/C=N/n2cnnc2)c(C)n1-c1ccc(OCc2ccc(F)cc2)cc1	HEK293 cAMP cs inconclusive, TSHR ag inconclusive, CRE Fsk mod inconclusive, ERK AVP block inconclusive
CO[C@@H]1/C=C\CC(=O)N[C@@H](C)C(=O)OC[C@@H](OC)[C@H](C)CCCC(=O)OC[C@H]1C	none (no result: Tau filament bind, CRE Fsk mod)
Cc1ccc(CNC(=O)c2cc3c(=O)n4cccc(C)c4nc3n(CC3CCCO3)c2=N)cc1 (stereo not given)	Tau filament bind 1.3µM, CRE Fsk mod inconclusive
CC1=C(C(=O)OCc2ccc3c(c2)OCO3)C(c2ccc(Cl)cc2)NC(=O)N1 (stereo not given)	TSHR ag 32µM, CRE Fsk mod inconclusive
CCCn1c(=O)c2ccccc2n2c(SCc3nc4ccccc4s3)nnc12	HEK293 cAMP cs inconclusive, TSHR ag inconclusive, CRE Fsk mod inconclusive
Nc1nnnn1/N=C/c1ccccc1OCc1ccc(Cl)cc1Cl	HEK293 cAMP cs 32µM, TSHR ag inconclusive, CRE Fsk mod inconclusive
COC(=O)c1ccc(C(NC(=O)OCc2ccccc2)/C(=C/[C@@H](C)C(=O)N(C)Cc2ccccc2)c2cccnc2)cc1 (stereo not given in full)	none
CN[C@]1(C)[C@@H]2CC[C@@H](C2)C1(C)C	none
Cn1c(CNc2nc3ccccc3n2C)nc2ccccc21	none
Cc1c2c(nc3c(C)cccc13)OC(C)C2 (stereo not given)	HEK293 cAMP cs 25µM, TSHR ag inconclusive
Cc1nc2oc3c(NCc4ccccc4)ncnc3c2c2c1COC(C)(C)C2	CRE Fsk mod 5µM, ERK AVP block inconclusive
COCCn1c(=O)c(C)nc2cnc(N3CCOCC3)nc21	HEK293 cAMP cs inconclusive, TSHR ag inconclusive, CRE Fsk mod inconclusive
